# Reference: the supplement of paper PMC9588786
# ± gives the standard deviation of the averaged measurements.
# Test system: HT-1080
# Assay: relative cell viability with RSL3 co-treatment (fraction of control); higher = stronger protection from RSL3-induced ferroptosis (higher viability)
# Conditions: 10 µM
# 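Note: viability read as CCK-8 absorbance at 450 nm in cells co-exposed to the GPX4 inhibitor RSL3, relative to a 0.01% DMSO vehicle control.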
row,SMILES,relative cell viability
1,CN(C[C@@H]1COCCO1)S(=O)(=O)Nc1ccc2ccc3ncc(-c4cnn(C)c4)cc3c(=O)c2c1,0.657 ± 0.25
2,CCS(=O)(=O)Nc1ccc2c(c1)/C(=C(/Nc1ccc(CN3CCCCC3)cc1)c1ccccc1)C(=O)N2 [Hesperadin],0.293 ± 0.12
3,CN(C)Cc1cccc(N=C(c2ccccc2)c2c(O)[nH]c3cc(C(=O)N(C)C)ccc23)c1,0.79 ± 0.044
4,O=C(NCCCNc1nc(Nc2cccc(NC(=O)N3CCCC3)c2)ncc1I)c1cccs1,0.657 ± 0.011
5,COc1cc2ncnc(Oc3ccc(CC(=O)Nc4cnn(C(C)C)c4)cc3)c2cc1OC,0.643 ± 0.33
6,COc1cc(Nc2ncc(F)c(Nc3ccc4c(n3)N(COP(=O)(O)O)C(=O)C(C)(C)O4)n2)cc(OC)c1OC [Fostamatinib (R788)],0.6 ± 0.017
7,COc1ccc(CNC(=O)Nc2ncc([N+](=O)[O-])s2)cc1,0.45 ± 0.03
8,CO[C@H]1C[C@@H]2CC[C@@H](C)[C@@](O)(O2)C(=O)C(=O)N2CCCC[C@H]2C(=O)O[C@H]([C@H](C)C[C@@H]2CC[C@@H](O)[C@H](OC)C2)CC(=O)[C@H](C)/C=C(\C)[C@@H](O)[C@@H](OC)C(=O)[C@H](C)C[C@H](C)/C=C/C=C/C=C/1C [Rapamycin (Sirolimus)],0.387 ± 0.085
9,CCCNC(=O)Nc1ccc(Oc2ncnc3cc(OC)c(OC)cc23)cc1Cl,0.757 ± 0.42
10,N#C/C(=C\c1ccc(O)c(O)c1)C(=O)NCc1ccccc1 [AG-490 (Tyrphostin B42)],0.55 ± 0.12
11,CNC(=O)c1cc(COc2nnc(Nc3ccc(Cl)cc3)c3ccoc23)ccn1 [Telatinib],0.623 ± 0.057
12,COc1cc2ncnc(Nc3ccc(Cl)cc3F)c2cc1OC,0.757 ± 0.14
13,CC[C@@](C)(Nc1ccnc(-c2c[nH]c3ncccc23)n1)C(=O)NCC(F)(F)F [Decernotinib (VX-509)],0.823 ± 0.042
14,CC(C)(C)Cn1c(N)nc2ccc(-c3[nH]c(C(C)(C)C)nc3-c3ccc(F)cc3)nc21,0.71 ± 0.017
15,O=C1NCCc2[nH]c(-c3ccncc3)cc21,0.69 ± 0.04
16,CCCCCCCCCCCCCCCCOP(=O)([O-])OCC[N+](C)(C)C [Miltefosine],0.6 ± 0.13
17,C#Cc1cccc(Nc2ncnc3cc(OCCOC)c(OCCO)cc23)c1,0.597 ± 0.081
18,COc1ccc2c(Oc3ccc(NC(=O)c4c(C)n(CC(C)(C)O)n(-c5ccccc5)c4=O)nc3)ccnc2c1,0.76 ± 0.052
19,Oc1cc(O)cc(/C=C/c2ccc(O)c(O)c2)c1 [Piceatannol],0.717 ± 0.04
20,Cc1ccc(C(=O)Nc2ccc(CN3CCN(C)CC3)c(C(F)(F)F)c2)cc1C#Cc1cnc2[nH]ncc2c1 [GZD824 Dimesylate],0.553 ± 0.031

row,SMILES,relative cell viability
1,Cc1ccc(C(=O)Nc2cccc(C(F)(F)F)c2)cc1Nc1nc(-c2cccnc2)nc2c1cnn2C,0.473 ± 0.23
2,CN1CCN(c2nc(C3=C(c4c[nH]c5ccccc45)C(=O)NC3=O)c3ccccc3n2)CC1 [Sotrastaurin],0.903 ± 0.042
3,CN1CCN(c2ccc(Nc3cc(-c4cccc(-n5ccc6cc(C7CC7)cc(F)c6c5=O)c4CO)cn(C)c3=O)nc2)CC1,0.763 ± 0.067
4,CCc1cc(Nc2nccc(-c3c(-c4ccc(OC)c(C(=O)Nc5c(F)cccc5F)c4)nc4ccccn34)n2)c(OC)cc1N1CCC(N2CCN(S(C)(=O)=O)CC2)CC1,0.55 ± 0.01
5,CCCCCCCCCCCCc1ccc(S(=O)(=O)Nc2nncs2)cc1,0.877 ± 0.09
6,O=C1NC(=O)C(=Cc2ccc(-c3ccc(F)cc3)o2)S1 (stereo in doubt),0.887 ± 0.11
7,Cc1c(NC(=O)c2ccc(C(C)(C)C)cc2)cccc1-c1cn(C)c(=O)c(Nc2ccc(C(=O)N3CCOCC3)cc2)n1,0.647 ± 0.1
8,NC[C@@](O)(c1ccc(Cl)cc1)c1ccc(-c2cn[nH]c2)cc1,0.687 ± 0.22
9,"CC[C@H](Nc1ncnc2[nH]cnc12)c1nc2cccc(F)c2c(=O)n1-c1ccccc1 [Idelalisib (CAL-101, GS-1101)]",0.753 ± 0.031
10,C=CC(=O)Nc1cccc(Nc2nc(Nc3ccc(Oc4ccnc(C(=O)NC)c4)cc3)ncc2F)c1,0.6 ± 0.056
11,Cn1cnc(N)c2ncnc1-2 [3-Methyladenine (3-MA)],0.76 ± 0.078
12,CO[C@@H](C(=O)N1Cc2[nH]nc(NC(=O)c3ccc(N4CCN(C)CC4)cc3)c2C1)c1ccccc1,0.507 ± 0.1
13,FC(F)c1nc2ccccc2n1-c1nc(N2CCOCC2)nc(N2CCOCC2)n1,0.723 ± 0.14
14,COc1cc(Nc2ncc(F)c(Nc3ccc4c(n3)NC(=O)C(C)(C)O4)n2)cc(OC)c1OC [R406 (free base)],0.79 ± 0.02
15,O=C(O)c1ccc(-c2c[nH]c3ncc(-c4ccccc4)cc23)cc1C1CCCC1,0.81 ± 0.017
16,N[C@@H]1CCCN(c2c(/C=C3\SC(=O)NC3=O)cccc2-c2ccccc2)C1,0.697 ± 0.13
17,N#CC(=C(/N)Sc1ccccc1N)/C(C#N)=C(\N)Sc1ccccc1N,0.84 ± 0.017
18,COc1ccccc1-c1cc(Nc2cccc(CS(N)(=O)=O)c2)ncn1,0.613 ± 0.095
19,CNc1nc(Nc2cnn([C@H]3CCN(C4COC4)C[C@@H]3F)c2Cl)ncc1C(F)(F)F,0.617 ± 0.032
